Source: paper PMC7862700, “An all-to-all approach to the identification of sequence-specific readers for epigenetic DNA modifications on cytosine”

What was measured:
Assay in all cases: DAPPL (digital affinity profiling via proximity ligation, sequencing); 10 mM Tris-HCl pH 7.5, 50 mM NaCl, 1 mM DTT, 4% glycerol, room temperature, 30 min; GST-TFs on glutathione beads, 16-mer random dsDNA library, 0.1% formaldehyde crosslink after washing; high values mean tight binding
[1] = biological target: T1, FEV (Homo sapiens, UniProt Q99581 1-238); conditions: protein: recombinant; tags: N-terminal GST; dsDNA, one strand shown
T1 sequence: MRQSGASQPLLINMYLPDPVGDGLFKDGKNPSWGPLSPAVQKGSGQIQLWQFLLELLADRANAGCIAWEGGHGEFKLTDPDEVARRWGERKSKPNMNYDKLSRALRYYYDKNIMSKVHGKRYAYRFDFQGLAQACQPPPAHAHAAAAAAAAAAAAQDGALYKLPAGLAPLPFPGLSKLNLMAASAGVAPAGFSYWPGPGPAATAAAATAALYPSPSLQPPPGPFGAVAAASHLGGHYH
Summary of the method: (§1)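 In yeast, human transcription factors were expressed with a GST fusion, then pulled down on glutathione beads and given DNA barcodes. Pooled with a tag-only sample, they were exposed to 200 nmole of a 16-mer random double-stranded DNA library (Tris/NaCl/DTT/glycerol buffer, room temperature, 30 min), washed, crosslinked with 0.1% formaldehyde, proximity-ligated using BsaI/T4 ligase for 1 h at 37 °C, PCR-amplified and read on an Illumina NextSeq500. Each hexamer's frequency of reads for a factor, divided by the matching frequency for the tag-only sample, gives the binding signal.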

[2] = biological target: ETV5 (Homo sapiens, UniProt P41161 1-510); conditions: protein: recombinant; tags: N-terminal GST; dsDNA, one strand shown
Summary of the method: as §1

[3] = biological target: HSF1 (Homo sapiens, UniProt Q00613 1-529); conditions: protein: recombinant; tags: N-terminal GST; chain copies: 3; dsDNA, one strand shown
Summary of the method: as §1

[4] = biological target: T2, SPIC (Homo sapiens, UniProt Q8N5J4 1-248); conditions: protein: recombinant; tags: N-terminal GST; dsDNA, one strand shown
T2 sequence: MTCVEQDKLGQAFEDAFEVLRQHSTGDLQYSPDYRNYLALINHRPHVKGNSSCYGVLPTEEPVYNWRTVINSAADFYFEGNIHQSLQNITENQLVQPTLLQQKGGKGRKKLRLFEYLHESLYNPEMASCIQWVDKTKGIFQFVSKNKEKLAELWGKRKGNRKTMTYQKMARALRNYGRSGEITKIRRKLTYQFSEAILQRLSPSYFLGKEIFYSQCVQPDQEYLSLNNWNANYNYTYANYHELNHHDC
Summary of the method: as §1

[5] = biological target: ELF4 (Homo sapiens, UniProt Q99607 1-663); conditions: protein: recombinant; tags: N-terminal GST; dsDNA, one strand shown
Summary of the method: as §1

[6] = biological target: T3, ELK4 (Homo sapiens, UniProt P28324-2 1-405); conditions: protein: recombinant; tags: N-terminal GST; dsDNA, one strand shown
T3 sequence: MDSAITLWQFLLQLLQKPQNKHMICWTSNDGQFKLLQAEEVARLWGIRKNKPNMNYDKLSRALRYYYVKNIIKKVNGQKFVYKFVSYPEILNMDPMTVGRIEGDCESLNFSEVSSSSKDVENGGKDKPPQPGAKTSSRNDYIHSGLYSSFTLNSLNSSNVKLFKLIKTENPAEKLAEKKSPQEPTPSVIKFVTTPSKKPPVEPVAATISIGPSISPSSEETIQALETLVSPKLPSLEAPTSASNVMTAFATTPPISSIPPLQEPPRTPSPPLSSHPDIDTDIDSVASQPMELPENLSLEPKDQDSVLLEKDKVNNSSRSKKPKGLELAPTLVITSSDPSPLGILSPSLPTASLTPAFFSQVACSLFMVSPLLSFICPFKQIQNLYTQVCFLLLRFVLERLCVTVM
Summary of the method: as §1

[7] = biological target: T4, ETV2 (Homo sapiens, UniProt O00321 1-342); conditions: protein: recombinant; tags: N-terminal GST; dsDNA, one strand shown
T4 sequence: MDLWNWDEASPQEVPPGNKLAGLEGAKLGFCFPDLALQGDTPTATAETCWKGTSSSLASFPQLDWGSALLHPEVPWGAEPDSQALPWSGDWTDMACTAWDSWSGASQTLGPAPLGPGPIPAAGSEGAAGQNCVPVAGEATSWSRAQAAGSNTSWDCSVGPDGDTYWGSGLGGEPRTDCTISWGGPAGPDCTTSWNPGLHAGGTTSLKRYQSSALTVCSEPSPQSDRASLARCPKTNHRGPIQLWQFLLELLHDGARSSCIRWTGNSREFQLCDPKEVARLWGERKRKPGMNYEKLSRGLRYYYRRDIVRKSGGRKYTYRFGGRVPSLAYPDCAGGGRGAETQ
Summary of the method: as §1

[8] = biological target: T5, ELF3 (Homo sapiens, UniProt P78545 1-371); conditions: protein: recombinant; tags: N-terminal GST; dsDNA, one strand shown
T5 sequence: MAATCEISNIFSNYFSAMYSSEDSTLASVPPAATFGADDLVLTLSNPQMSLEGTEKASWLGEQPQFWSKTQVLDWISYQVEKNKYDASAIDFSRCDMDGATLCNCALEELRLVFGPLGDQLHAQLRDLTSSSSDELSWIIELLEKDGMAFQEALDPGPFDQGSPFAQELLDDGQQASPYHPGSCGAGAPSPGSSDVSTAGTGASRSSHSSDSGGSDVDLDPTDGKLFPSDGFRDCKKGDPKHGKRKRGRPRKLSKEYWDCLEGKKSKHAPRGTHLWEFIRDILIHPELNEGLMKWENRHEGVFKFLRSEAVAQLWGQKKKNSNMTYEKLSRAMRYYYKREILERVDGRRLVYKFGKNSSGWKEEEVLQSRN
Summary of the method: as §1

[9] = biological target: CRX (Homo sapiens, UniProt O43186 1-299); conditions: protein: recombinant; tags: N-terminal GST; dsDNA, one strand shown
Summary of the method: as §1

[10] = biological target: ETV1 (Homo sapiens, UniProt P50549 1-477); conditions: protein: recombinant; tags: N-terminal GST; dsDNA, one strand shown
Summary of the method: as §1

[11] = biological target: T6, ERF (Homo sapiens, UniProt P50548 1-548); conditions: protein: recombinant; tags: N-terminal GST; dsDNA, one strand shown
T6 sequence: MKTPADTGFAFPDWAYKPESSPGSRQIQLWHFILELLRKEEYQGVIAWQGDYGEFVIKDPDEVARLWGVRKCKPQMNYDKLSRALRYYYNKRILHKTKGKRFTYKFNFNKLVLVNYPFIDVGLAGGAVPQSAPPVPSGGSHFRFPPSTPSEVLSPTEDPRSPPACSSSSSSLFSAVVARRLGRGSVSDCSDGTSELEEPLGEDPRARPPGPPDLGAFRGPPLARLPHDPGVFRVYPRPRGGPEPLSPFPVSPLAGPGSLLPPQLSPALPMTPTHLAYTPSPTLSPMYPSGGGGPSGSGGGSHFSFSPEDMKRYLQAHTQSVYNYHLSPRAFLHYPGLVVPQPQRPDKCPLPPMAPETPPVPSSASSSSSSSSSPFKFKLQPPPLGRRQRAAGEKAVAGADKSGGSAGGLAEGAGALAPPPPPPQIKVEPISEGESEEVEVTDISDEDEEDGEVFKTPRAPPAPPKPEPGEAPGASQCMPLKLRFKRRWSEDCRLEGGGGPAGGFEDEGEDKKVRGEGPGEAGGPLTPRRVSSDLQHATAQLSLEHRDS
Summary of the method: as §1

[12] = biological target: T7, ETV3L (Homo sapiens, UniProt Q6ZN32 1-361); conditions: protein: recombinant; tags: N-terminal GST; dsDNA, one strand shown
T7 sequence: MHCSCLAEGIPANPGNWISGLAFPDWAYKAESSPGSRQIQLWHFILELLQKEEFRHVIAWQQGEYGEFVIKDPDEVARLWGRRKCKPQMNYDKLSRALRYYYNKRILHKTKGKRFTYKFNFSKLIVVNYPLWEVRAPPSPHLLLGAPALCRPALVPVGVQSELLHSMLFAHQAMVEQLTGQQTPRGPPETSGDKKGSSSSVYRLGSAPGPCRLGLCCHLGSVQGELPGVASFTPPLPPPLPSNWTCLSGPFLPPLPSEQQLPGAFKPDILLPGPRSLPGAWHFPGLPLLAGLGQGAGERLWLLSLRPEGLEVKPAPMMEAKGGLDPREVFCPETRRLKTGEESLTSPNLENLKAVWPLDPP
Summary of the method: as §1

[13] = biological target: T8, ETS2 (Homo sapiens, UniProt P15036 1-469); conditions: protein: recombinant; tags: N-terminal GST; dsDNA, one strand shown
T8 sequence: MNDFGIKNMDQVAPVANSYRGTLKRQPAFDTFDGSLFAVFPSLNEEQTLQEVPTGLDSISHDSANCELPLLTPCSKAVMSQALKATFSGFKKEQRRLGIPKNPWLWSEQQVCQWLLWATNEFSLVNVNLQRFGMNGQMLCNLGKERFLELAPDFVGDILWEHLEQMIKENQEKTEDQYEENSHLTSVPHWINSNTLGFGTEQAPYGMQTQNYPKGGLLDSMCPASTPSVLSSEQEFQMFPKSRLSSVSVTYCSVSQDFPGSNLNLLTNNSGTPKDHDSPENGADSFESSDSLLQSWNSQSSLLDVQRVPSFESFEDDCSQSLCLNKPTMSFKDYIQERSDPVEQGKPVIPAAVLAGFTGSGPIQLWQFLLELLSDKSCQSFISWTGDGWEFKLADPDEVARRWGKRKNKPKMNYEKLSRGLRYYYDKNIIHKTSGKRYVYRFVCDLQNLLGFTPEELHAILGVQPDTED
Summary of the method: as §1

[14] = biological target: T9, SPDEF (Homo sapiens, UniProt O95238 1-335); conditions: protein: recombinant; tags: N-terminal GST; dsDNA, one strand shown
T9 sequence: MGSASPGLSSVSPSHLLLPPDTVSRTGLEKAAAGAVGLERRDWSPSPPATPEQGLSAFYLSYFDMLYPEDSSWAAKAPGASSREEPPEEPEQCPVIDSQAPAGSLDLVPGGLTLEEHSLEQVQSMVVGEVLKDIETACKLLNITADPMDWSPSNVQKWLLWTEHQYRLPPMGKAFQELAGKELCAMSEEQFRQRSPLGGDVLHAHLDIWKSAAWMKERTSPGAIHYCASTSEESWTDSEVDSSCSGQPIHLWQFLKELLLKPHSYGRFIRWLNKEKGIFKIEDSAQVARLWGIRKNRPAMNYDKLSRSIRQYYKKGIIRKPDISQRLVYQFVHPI
Summary of the method: as §1

[15] = biological target: T10, ETV7 (Homo sapiens, UniProt Q9Y603 1-341); conditions: protein: recombinant; tags: N-terminal GST; dsDNA, one strand shown
T10 sequence: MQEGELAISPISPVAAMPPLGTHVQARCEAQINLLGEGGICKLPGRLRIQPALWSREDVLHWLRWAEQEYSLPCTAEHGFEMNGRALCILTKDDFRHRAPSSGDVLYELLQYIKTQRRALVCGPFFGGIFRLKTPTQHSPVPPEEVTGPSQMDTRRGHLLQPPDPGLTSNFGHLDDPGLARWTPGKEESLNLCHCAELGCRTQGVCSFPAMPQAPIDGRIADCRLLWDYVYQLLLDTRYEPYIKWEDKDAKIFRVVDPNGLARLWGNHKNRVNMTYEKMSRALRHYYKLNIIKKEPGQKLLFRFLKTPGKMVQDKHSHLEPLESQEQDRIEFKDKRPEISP
Summary of the method: as §1

[16] = biological target: T11, ELF5 (Homo sapiens, UniProt Q9UKW6-2 1-255); conditions: protein: recombinant; tags: N-terminal GST; dsDNA, one strand shown
T11 sequence: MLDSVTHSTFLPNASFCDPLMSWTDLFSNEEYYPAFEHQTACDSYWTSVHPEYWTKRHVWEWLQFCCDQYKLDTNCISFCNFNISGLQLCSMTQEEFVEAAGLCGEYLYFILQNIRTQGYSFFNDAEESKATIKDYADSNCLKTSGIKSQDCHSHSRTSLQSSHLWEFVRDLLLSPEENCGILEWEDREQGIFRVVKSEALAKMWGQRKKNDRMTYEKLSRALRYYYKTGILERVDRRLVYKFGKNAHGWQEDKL
Summary of the method: as §1

[17] = biological target: T12, ETV3 (Homo sapiens, UniProt P41162-2 1-143); conditions: protein: recombinant; tags: N-terminal GST; dsDNA, one strand shown
T12 sequence: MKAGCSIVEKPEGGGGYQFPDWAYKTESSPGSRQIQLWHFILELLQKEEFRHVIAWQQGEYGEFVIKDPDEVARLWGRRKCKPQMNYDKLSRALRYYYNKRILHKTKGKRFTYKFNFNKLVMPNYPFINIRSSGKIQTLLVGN
Summary of the method: as §1

[18] = biological target: ETV6 (Homo sapiens, UniProt P41212 1-452); conditions: protein: recombinant; tags: N-terminal GST; dsDNA, one strand shown
Summary of the method: as §1

Sequence of CRX (O43186 whole entry): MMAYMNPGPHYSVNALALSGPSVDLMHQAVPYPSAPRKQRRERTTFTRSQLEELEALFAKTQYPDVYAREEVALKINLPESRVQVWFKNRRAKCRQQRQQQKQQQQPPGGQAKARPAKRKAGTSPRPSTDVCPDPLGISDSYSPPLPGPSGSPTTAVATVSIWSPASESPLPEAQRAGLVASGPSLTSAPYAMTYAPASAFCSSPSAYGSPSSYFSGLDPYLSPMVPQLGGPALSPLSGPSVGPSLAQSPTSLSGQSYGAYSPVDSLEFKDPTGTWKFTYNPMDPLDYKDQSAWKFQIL
Sequence of ETV5 (P41161 whole entry): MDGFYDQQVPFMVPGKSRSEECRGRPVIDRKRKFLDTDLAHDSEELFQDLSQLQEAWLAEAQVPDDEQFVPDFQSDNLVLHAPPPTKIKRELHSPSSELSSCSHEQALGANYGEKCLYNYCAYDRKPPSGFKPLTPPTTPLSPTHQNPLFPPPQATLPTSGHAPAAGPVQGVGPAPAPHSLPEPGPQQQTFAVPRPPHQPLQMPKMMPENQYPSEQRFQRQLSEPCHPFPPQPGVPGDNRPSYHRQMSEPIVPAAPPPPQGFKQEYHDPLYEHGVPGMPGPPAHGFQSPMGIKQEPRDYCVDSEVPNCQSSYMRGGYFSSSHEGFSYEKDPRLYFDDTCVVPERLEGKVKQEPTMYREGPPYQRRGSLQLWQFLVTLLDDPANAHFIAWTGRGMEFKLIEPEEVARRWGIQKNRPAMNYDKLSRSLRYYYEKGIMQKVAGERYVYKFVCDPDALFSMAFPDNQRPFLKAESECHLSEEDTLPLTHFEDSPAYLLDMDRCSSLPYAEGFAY
Sequence of ETV1 (P50549 whole entry): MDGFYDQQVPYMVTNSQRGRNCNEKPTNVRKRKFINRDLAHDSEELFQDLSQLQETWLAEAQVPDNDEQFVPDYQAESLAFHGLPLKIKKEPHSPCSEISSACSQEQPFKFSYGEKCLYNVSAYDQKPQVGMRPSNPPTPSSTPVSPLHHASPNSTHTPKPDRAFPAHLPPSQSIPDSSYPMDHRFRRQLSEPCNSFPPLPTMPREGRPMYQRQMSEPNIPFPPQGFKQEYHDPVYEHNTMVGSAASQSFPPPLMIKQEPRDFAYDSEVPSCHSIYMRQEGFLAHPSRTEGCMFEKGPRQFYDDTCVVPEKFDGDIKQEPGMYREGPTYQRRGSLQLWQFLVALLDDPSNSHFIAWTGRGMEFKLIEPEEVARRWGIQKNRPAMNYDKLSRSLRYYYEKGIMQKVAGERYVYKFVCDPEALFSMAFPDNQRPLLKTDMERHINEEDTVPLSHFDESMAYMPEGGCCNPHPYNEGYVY
Sequence of ETV6 (P41212 whole entry): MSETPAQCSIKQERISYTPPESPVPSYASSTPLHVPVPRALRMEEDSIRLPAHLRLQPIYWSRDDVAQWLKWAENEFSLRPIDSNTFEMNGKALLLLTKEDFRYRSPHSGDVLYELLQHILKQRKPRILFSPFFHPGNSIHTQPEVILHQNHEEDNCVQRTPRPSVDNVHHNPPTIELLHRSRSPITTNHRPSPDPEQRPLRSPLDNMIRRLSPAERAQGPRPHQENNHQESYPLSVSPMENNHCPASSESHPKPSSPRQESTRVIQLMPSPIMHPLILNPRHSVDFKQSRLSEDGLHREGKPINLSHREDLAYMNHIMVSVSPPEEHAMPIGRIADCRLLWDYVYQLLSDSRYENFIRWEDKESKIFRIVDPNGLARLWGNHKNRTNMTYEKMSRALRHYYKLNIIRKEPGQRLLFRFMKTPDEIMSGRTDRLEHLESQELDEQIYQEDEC
Sequence of ELF4 (Q99607 whole entry): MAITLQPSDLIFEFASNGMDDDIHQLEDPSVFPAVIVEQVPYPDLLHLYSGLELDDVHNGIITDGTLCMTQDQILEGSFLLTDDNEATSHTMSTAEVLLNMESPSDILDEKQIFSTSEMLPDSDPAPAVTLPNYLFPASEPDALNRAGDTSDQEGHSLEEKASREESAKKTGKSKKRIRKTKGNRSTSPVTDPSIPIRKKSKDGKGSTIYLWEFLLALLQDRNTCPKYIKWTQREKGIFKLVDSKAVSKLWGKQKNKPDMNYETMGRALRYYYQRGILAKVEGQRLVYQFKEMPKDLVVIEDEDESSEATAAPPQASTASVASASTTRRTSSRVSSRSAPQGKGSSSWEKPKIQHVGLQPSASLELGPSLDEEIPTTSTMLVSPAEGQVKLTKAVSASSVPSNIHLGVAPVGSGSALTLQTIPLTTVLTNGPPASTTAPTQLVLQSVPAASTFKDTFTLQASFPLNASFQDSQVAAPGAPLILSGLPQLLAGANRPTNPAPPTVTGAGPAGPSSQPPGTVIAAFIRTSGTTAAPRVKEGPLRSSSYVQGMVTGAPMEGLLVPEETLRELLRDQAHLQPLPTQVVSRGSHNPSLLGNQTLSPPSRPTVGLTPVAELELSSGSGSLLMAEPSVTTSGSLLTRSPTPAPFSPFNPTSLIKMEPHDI
Sequence of HSF1 (Q00613 whole entry): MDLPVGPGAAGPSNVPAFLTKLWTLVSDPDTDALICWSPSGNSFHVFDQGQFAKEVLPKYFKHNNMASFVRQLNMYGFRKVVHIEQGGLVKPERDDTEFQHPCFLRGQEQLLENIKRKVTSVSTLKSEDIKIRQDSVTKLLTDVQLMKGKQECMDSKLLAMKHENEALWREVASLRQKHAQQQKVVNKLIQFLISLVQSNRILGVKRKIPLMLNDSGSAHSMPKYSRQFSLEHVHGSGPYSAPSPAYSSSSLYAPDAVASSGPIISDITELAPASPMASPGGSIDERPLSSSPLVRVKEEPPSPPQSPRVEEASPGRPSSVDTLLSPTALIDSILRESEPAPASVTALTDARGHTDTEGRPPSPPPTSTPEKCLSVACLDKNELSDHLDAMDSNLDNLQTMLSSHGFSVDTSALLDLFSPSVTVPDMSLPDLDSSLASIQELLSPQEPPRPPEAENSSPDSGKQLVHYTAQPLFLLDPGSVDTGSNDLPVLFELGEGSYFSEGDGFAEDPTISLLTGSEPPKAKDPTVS

ACTCAT
binding signal [1]: 1.32 fold enrichment (6-mer frequency, TF over GST control)
binding signal [2]: 1.32 fold enrichment (6-mer frequency, TF over GST control)
binding signal [3]: 1.13 fold enrichment (6-mer frequency, TF over GST control)
binding signal [4]: 1.26 fold enrichment (6-mer frequency, TF over GST control)
binding signal [5]: 1.35 fold enrichment (6-mer frequency, TF over GST control)
binding signal [6]: 1.32 fold enrichment (6-mer frequency, TF over GST control)
binding signal [7]: 1.42 fold enrichment (6-mer frequency, TF over GST control)
binding signal [8]: 1.13 fold enrichment (6-mer frequency, TF over GST control)
binding signal [9]: 1.19 fold enrichment (6-mer frequency, TF over GST control)
binding signal [10]: 1.35 fold enrichment (6-mer frequency, TF over GST control)
binding signal [11]: 1.39 fold enrichment (6-mer frequency, TF over GST control)
binding signal [12]: 1.26 fold enrichment (6-mer frequency, TF over GST control)
binding signal [13]: 1.29 fold enrichment (6-mer frequency, TF over GST control)
binding signal [14]: 1.24 fold enrichment (6-mer frequency, TF over GST control)
binding signal [15]: 1.27 fold enrichment (6-mer frequency, TF over GST control)
binding signal [16]: 1.32 fold enrichment (6-mer frequency, TF over GST control)
binding signal [17]: 1.3 fold enrichment (6-mer frequency, TF over GST control)
binding signal [18]: 1.31 fold enrichment (6-mer frequency, TF over GST control)
